Assay results published in PubChem BioAssay (Tox21).
Results filed as inconclusive are left out. Calls of active or inactive are those of the source. Unless noted, the call rests on the fitted dose curve; in most records, active means well fitted curve in the direction sought with a large enough effect in the repeat runs; inconclusive means weak or mixed curves; inactive means no such curve, though single readings can be large; an effect the other way counts as inactive or inconclusive.

Assays:
[1] = qHTS assay to identify small molecule antagonists of the TGF-beta/Smad signaling pathway - cell viability counter screen (AID 1346824); further: nearly all actives have a fitted effect of over 50% in size
Procedure, shortened: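 SBE-bla HEK 293T cells, incubated overnight, then compound plus 0.25 ng/mL TGF-beta1 (stock added) for 5 hr at 37 C. Viability was read in the same wells by CellTiter-Glo luminescence after 30 min at room temperature.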

[2] = qHTS assay to identify small molecule agonists of the TGF-beta/Smad signaling pathway - cell viability counter screen (AID 1346829); further: top concentration of the series differs between compounds; nearly all actives have a fitted effect of over 45% in size
Procedure, shortened: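 After overnight seating at 37 C and 5% CO2, reporter cells got compounds for 5 hr and FRET substrate for 2 hr; cell viability then came from CellTiter-Glo luminescence.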

[3] = qHTS assay to identify small molecule agonists of the TGF-beta/Smad signaling pathway (AID 1346859; active means well fitted activation curve with a large enough effect in the signal ratio in the repeat runs, not every such curve was filed as active; the % refers to the signal ratio; further: series mostly up to about 77 µM)
Procedure, shortened: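 Stable Smad binding element-beta-lactamase HEK 293T cells; 5 hr compound exposure at 37 C under 5% CO2; 2 hr room-temperature substrate step; fluorescence excited at 405 nm, collected at 460 nm and 530 nm.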

[4] = target: Thyrotropin-releasing hormone receptor (Homo sapiens) (UniProt P34981); experiment: qHTS assay to identify small molecule antagonists of the thyrotropin-releasing hormone receptor (TRHR) signaling pathway (AID 1346877; active means well fitted inhibition curve with a large enough effect in the repeat runs, not every such curve was filed as active; further: series mostly up to about 51 µM)
Chain of Thyrotropin-releasing hormone receptor (Homo sapiens) (P34981 whole entry, looked up): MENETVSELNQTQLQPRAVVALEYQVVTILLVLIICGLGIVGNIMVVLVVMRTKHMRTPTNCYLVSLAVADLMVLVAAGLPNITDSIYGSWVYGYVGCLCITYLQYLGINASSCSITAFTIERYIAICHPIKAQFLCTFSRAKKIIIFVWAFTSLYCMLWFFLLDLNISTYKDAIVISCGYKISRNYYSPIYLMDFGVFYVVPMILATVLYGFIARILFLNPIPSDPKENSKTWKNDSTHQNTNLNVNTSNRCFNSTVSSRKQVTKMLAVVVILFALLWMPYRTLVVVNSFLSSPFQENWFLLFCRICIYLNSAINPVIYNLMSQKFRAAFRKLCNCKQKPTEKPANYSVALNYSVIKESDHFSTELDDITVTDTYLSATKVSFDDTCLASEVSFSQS
Procedure, shortened: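 TRHR-expressing HEK293 cells were seeded, cultured 18 h at 37 °C, then loaded with calcium dye for 2 h. Compounds were pre-incubated 5 min at room temperature before 1 nM TRH (final) was added, and kinetic fluorescence was recorded for 3 min.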

[5] = target: Thyrotropin-releasing hormone receptor (Homo sapiens) (UniProt P34981); experiment: qHTS assay to identify small molecule agonists of the thyrotropin-releasing hormone receptor (TRHR) signaling pathway (AID 1346891; calls by dose curve; further: series mostly up to about 58 µM)
Procedure, shortened: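 In 1536-format, 1500 TRHR-Hek293 cells per well grew 18 h, took up calcium dye for 2 h at 37 °C, received compound, and were read kinetically; 15-point titrations, triplicates.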

[6] = Human pregnane X receptor (PXR) small molecule agonists, qHTS cell viability counter screen (AID 1346977); further: nearly all actives have a fitted effect of over 50% in size
Procedure, shortened: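 Readout is CellTiter-Fluor fluorescence from PXR-Luc HepG2 cells. Plated cells rested 5hr, then were treated with compounds for 24hr at 37C and 5% CO2, with reagent present during the last hour.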

[7] = Caspase-3/7 induction in HepG2 cells by small molecules, qHTS assay (AID 1346978); further: nearly all actives have a fitted effect of over 15% in size
Procedure, shortened: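 Wild-type HepG2 cells, 2,000/well, settled 5 hr at 37 C and 5% CO2, then compound-treated for 17 hr; caspase-3/7 activity read by luminescent Caspase-Glo 3/7 after 30 min at room temperature.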

[8] = Caspase-3/7 induction in CHO-K1 cells by small molecules, qHTS cell viability counter screen (AID 1346979); further: nearly all actives have a fitted effect of over 35% in size
Procedure, shortened: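 To flag cytotoxic compounds, treated CHO-K1 wild-type cells were given CellTiter-Fluor at 16hr and read fluorescently after 1hr at 37C; the caspase-3/7 luminescence was measured in these same wells.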

[9] = Caspase-3/7 induction in HepG2 cells by small molecules, qHTS cell viability counter screen (AID 1346981); further: series mostly up to about 92 µM; nearly all actives have a fitted effect of over 30% in size
Procedure, shortened: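 Wild-type HepG2 cells (2,000/well) were allowed to settle for 5 hr at 37 C, 5% CO2, then dosed with compounds in DMSO by pin transfer. After 16 hr at 37 C, CellTiter-Fluor was added and fluorescence read 1 hr later.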

[10] = Caspase-3/7 induction in CHO-K1 cells by small molecules, qHTS assay (AID 1346980); further: nearly all actives have a fitted effect of over 15% in size
Procedure, shortened: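 Wild-type CHO-K1 cells exposed to compounds for 17hr at 37 C, 5% CO2. Caspase-3/7 activity then measured by Caspase-Glo 3/7 luminescence after 30min at room temperature.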
On the % scale 0 is the no-effect control and ±100 the full control effect.

O=C(O)Cc1cccc(-c2cc(CCCCCCc3ccc(O[C@H]4O[C@H](CO)[C@@H](O)[C@H](O)[C@@H]4O)c(-c4cccc(CC(=O)O)c4)c3)ccc2O[C@H]2O[C@H](CO)[C@@H](O)[C@H](O)[C@@H]2O)c1
inactive: viability change, negative = cytotoxic [1] 10.9% [at 0.29 µM] | activity change, negative = cytotoxicity [2] 10.8% [at 0.29 µM] | activation [3] -0.374% [at 0.29 µM] | activity, negative = inhibition [4] 0.417% [at 0.194 µM] | activation [5] -0.342% [at 0.218 µM] | activity change, negative = cytotoxicity [6] 17.5% [at 0.349 µM] | caspase activation [7] 0.734% [at 0.349 µM] | activity change, negative = cytotoxicity [8] 2.17% [at 0.349 µM] | activity change, negative = cytotoxicity [9] 2.65% [at 0.349 µM]

COc1cccc2sc(N)nc12
inactive: outcome [1] | outcome [2] | outcome [3] | outcome [4] | outcome [5] | Potency [6] | Potency [8] | outcome [10] | Potency [9]

Nc1nc(=O)n([C@@H]2O[C@H](CO)[C@@H](O)[C@@H]2F)cc1I
inactive: outcome [1] | outcome [2] | outcome [3] | outcome [4] | outcome [5] | Potency [6] | outcome [7] | outcome [10] | Potency [9]

CN(C1CCCCC1)S(=O)(=O)c1ccccc1N
inactive: outcome [1] | outcome [2] | outcome [3] | outcome [4] | outcome [5] | Potency [6] | outcome [7] | Potency [8] | Potency [9]

C=CCCCCCCCCCCC
inactive: viability change, negative = cytotoxic [1] 12.5% [at 6.97 µM] | activity change, negative = cytotoxicity [2] -3.69% [at 6.97 µM] | activation [3] -3.71% [at 6.97 µM] | activity, negative = inhibition [4] 4.06% [at 4.65 µM] | activation [5] -0.423% [at 5.23 µM] | activity change, negative = cytotoxicity [6] -1.17% [at 8.39 µM] | caspase activation [7] -1.35% [at 8.39 µM] | activity change, negative = cytotoxicity [8] -0.387% [at 8.39 µM] | activity change, negative = cytotoxicity [9] 0.644% [at 8.39 µM]

C=CC(C)(O)CC/C=C(\C)CC (stereo not drawn)
inactive: outcome [1] | outcome [2] | outcome [3] | outcome [4] | outcome [5] | Potency [6] | outcome [7] | outcome [10] | Potency [9]

CC(=O)N1CCN(c2ccc(O)cc2)CC1
inactive: outcome [1] | outcome [2] | outcome [3] | outcome [4] | outcome [5] | Potency [6] | Potency [8] | outcome [10] | Potency [9]

O=S(=O)(O)CCO
inactive: outcome [1] | outcome [2] | outcome [3] | outcome [4] | outcome [5] | Potency [6] | outcome [7] | Potency [8] | Potency [9]

Nc1ccc(S(=O)(=O)NC(=O)c2ccccc2)cc1
inactive: outcome [1] | outcome [2] | outcome [3] | outcome [4] | outcome [5] | Potency [6] | outcome [7] | outcome [10] | Potency [9]

CC(C)CCCCCCOC(=O)C1CCCCC1C(=O)OCCCCCCC(C)C (stereo not drawn)
inactive: outcome [1] | outcome [2] | outcome [3] | outcome [4] | outcome [5] | Potency [6] | Potency [8] | Potency [9]

CCOC(=O)CC#N
inactive: outcome [1] | outcome [2] | outcome [3] | outcome [4] | outcome [5] | Potency [6] | outcome [7] | Potency [8] | Potency [9]

CC(C)COC(=O)COc1ccc(Cl)cc1Cl
inactive: outcome [1] | outcome [2] | outcome [3] | outcome [4] | outcome [5] | Potency [6] | outcome [7] | Potency [8] | Potency [9]

CCCCOC(=O)C(=O)OCCCC
inactive: outcome [1] | outcome [2] | outcome [3] | outcome [4] | outcome [5] | Potency [6] | outcome [7] | outcome [10] | Potency [9]

CCC(CO)CO
inactive: outcome [1] | outcome [2] | outcome [3] | outcome [4] | outcome [5] | Potency [6] | Potency [8] | outcome [10] | Potency [9]

CCC(=O)c1ccc(O)cc1
inactive: outcome [1] | outcome [2] | outcome [3] | outcome [4] | outcome [5] | Potency [6] | outcome [7] | outcome [10]

CN(C)CCOCCN(C)CCO
inactive: outcome [1] | outcome [2] | outcome [3] | outcome [4] | outcome [5] | Potency [6] | Potency [8] | outcome [10] | Potency [9]

OCCCCCCCl
inactive: outcome [1] | outcome [2] | outcome [3] | outcome [4] | outcome [5] | Potency [6] | Potency [8] | outcome [10] | Potency [9]

C=COCCOCCOC=C
inactive: outcome [1] | outcome [2] | outcome [3] | outcome [4] | outcome [5] | Potency [6] | outcome [7] | outcome [10] | Potency [9]

CC(=O)OC[C@H]1O[C@@H](OC(C)=O)[C@H](OC(C)=O)[C@@H]1OC(C)=O
inactive: outcome [1] | outcome [2] | outcome [3] | outcome [4] | outcome [5] | Potency [6] | Potency [8] | outcome [10] | Potency [9]

CCNC(=O)/C=C/c1cccc(Br)c1
inactive: outcome [1] | outcome [2] | outcome [3] | outcome [4] | outcome [5] | Potency [6] | Potency [8] | outcome [10] | Potency [9]

CCCCC(CC)CNC(=O)CC(C)OC(=O)CCC(=O)O (stereo not drawn)
inactive: outcome [1] | outcome [2] | outcome [3] | outcome [4] | outcome [5] | Potency [6] | Potency [8] | outcome [10] | Potency [9]

CCOC(=O)C(=O)c1csc(NC=O)n1
inactive: outcome [1] | outcome [2] | outcome [3] | outcome [4] | outcome [5] | Potency [6] | outcome [7] | outcome [10] | Potency [9]

Nc1cc(Cl)cc(S(=O)(=O)O)c1O
inactive: outcome [1] | outcome [2] | outcome [3] | outcome [4] | outcome [5] | Potency [6] | outcome [7] | outcome [10] | Potency [9]

CC(C)(C)c1ccc(C=O)cc1
inactive: outcome [1] | outcome [2] | outcome [3] | outcome [4] | outcome [5] | Potency [6] | Potency [8] | outcome [10] | Potency [9]

CC(C)C(=O)c1ccccc1
inactive: outcome [1] | outcome [2] | outcome [3] | outcome [4] | outcome [5] | Potency [6] | Potency [8] | outcome [10] | Potency [9]
